# Measured values: the supplement of paper PMC8728848
# Shown is part of a subset that was picked to be rich in the strongest signals.
# Columns and labels:
# Experiment in all cases: glycan array binding signal (z-score within array); higher = stronger binding
# Conditions in all cases: glycan notation: IUPAC condensed, linker removed
# [1] = target: Fuc(a1-2)Gal(b1-4)GlcNAc(b1-2)Man(a1-3)[Fuc(a1-2)Gal(b1-4)GlcNAc(b1-2)Man(a1-6)]Man(b1-4)GlcNAc(b1-4)GlcNAc
# Procedure, shortened: (§1)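 Glycan array data were curated from 3228 arrays in the Consortium for Functional Glycomics database and kept only where the protein sequence was available. Glycan names were converted to IUPAC-condensed notation, and columns mapping to the same glycan were averaged. The binding signal is a within-array Z-score, averaged across arrays of the same protein sequence at different concentrations or buffers and across linkers. Negative Z-scores can be read as non-binding.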
# [2] = target: Fuc(a1-2)Gal6S(b1-4)Glc6S
# Procedure, shortened: as §1
# [3] = target: Fuc(a1-2)[Gal(a1-4)]Gal(b1-4)GlcNAc
# Procedure, shortened: as §1
# [4] = target: Fuc(a1-3)[Gal3S(b1-4)]Glc6S
# Procedure, shortened: as §1
# [5] = target: Fuc(a1-3)[Gal3S(b1-4)]GlcNAc6S
# Procedure, shortened: as §1
# [6] = target: Fuc(a1-3)[GalNAc(b1-4)]GlcNAc
# Procedure, shortened: as §1
# Fuc(a1-4)GlcNAc = target: Fuc(a1-4)GlcNAc
# Procedure, shortened: as §1
# [7] = target: Gal(a1-3)Gal(b1-4)[Fuc(a1-3)]GlcNAc
# Procedure, shortened: as §1
# Gal(b1-3)Gal = target: Gal(b1-3)Gal
# Procedure, shortened: as §1
# [8] = target: Gal(b1-3)GalNAc(b1-4)Gal(b1-4)Glc
# Procedure, shortened: as §1
# [9] = target: Gal(b1-3)GlcNAc(b1-2)Man(a1-3)[Gal(b1-3)GlcNAc(b1-2)Man(a1-6)]Man(b1-4)GlcNAc(b1-4)[Fuc(a1-6)]GlcNAc
# Procedure, shortened: as §1
# [10] = target: Gal(b1-3)GlcNAc(b1-3)Gal(b1-4)Glc
# Procedure, shortened: as §1
# [11] = target: Gal(b1-3)[Fuc(a1-4)]GlcNAc(b1-3)Gal(b1-4)GlcNAc
# Procedure, shortened: as §1
# [12] = target: Gal(b1-4)GalNAc(a1-3)[Fuc(a1-2)]Gal(b1-4)GlcNAc
# Procedure, shortened: as §1
# [13] = target: Gal(b1-4)GlcNAc(b1-6)Gal(b1-4)GlcNAc
# Procedure, shortened: as §1
# Gal3S(b1-3)GlcNAc = target: Gal3S(b1-3)GlcNAc
# Procedure, shortened: as §1
# Gal3S(b1-4)Glc6S = target: Gal3S(b1-4)Glc6S
# Procedure, shortened: as §1
# [14] = target: Gal3S(b1-4)[Fuc(a1-3)]Glc
# Procedure, shortened: as §1
# Gal3S4S(b1-4)GlcNAc = target: Gal3S4S(b1-4)GlcNAc
# Procedure, shortened: as §1
# Gal3S6S(b1-4)GlcNAc6S = target: Gal3S6S(b1-4)GlcNAc6S
# Procedure, shortened: as §1
# Glc(a1-4)Glc = target: Glc(a1-4)Glc
# Procedure, shortened: as §1
# Glc(a1-6)Glc(a1-6)Glc = target: Glc(a1-6)Glc(a1-6)Glc
# Procedure, shortened: as §1
# GlcA(b1-3)Gal = target: GlcA(b1-3)Gal
# Procedure, shortened: as §1
# [15] = target: GlcNAc(b1-3)Gal(b1-4)GlcNAc(b1-3)Gal(b1-4)GlcNAc
# Procedure, shortened: as §1
# GlcNAc(b1-4)GlcNAc = target: GlcNAc(b1-4)GlcNAc
# Procedure, shortened: as §1
# [16] = target: GlcNAc(b1-4)GlcNAc(b1-4)GlcNAc
# Procedure, shortened: as §1
# [17] = target: GlcNAc(b1-6)Gal(b1-4)GlcNAc
# Procedure, shortened: as §1
# [18] = target: Man(a1-2)Man(a1-2)Man(a1-6)[Man(a1-3)]Man
# Procedure, shortened: as §1
# [19] = target: Neu5Ac(a2-3)Gal(b1-3)GalNAc
# Procedure, shortened: as §1
# [20] = target: Neu5Ac(a2-3)Gal(b1-3)GalNAc(b1-4)[Neu5Ac(a2-3)]Gal(b1-4)Glc
# Procedure, shortened: as §1
# [21] = target: Neu5Ac(a2-3)Gal(b1-3)GalNAc6S
# Procedure, shortened: as §1
# [22] = target: Neu5Ac(a2-3)Gal(b1-3)GlcNAc
# Procedure, shortened: as §1
# [23] = target: Neu5Ac(a2-3)Gal(b1-3)[Fuc(a1-4)]GlcNAc(b1-3)Gal(b1-3)[Fuc(a1-4)]GlcNAc
# Procedure, shortened: as §1
# [24] = target: Neu5Ac(a2-3)Gal(b1-4)GlcNAc(b1-2)Man(a1-3)[Neu5Ac(a2-6)Gal(b1-4)GlcNAc(b1-2)Man(a1-6)]Man(b1-4)GlcNAc(b1-4)GlcNAc
# Procedure, shortened: as §1
# Neu5Ac(a2-6)Gal(b1-4)Glc = target: Neu5Ac(a2-6)Gal(b1-4)Glc
# Procedure, shortened: as §1
# [25] = target: Neu5Ac(a2-6)Gal(b1-4)GlcNAc(b1-2)Man(a1-3)[GlcNAc(b1-2)Man(b1-4)GlcNAc(b1-2)Man(a1-6)]Man(b1-4)GlcNAc(b1-4)GlcNAc
# Procedure, shortened: as §1
# [26] = target: Neu5Ac(a2-6)Gal(b1-4)GlcNAc(b1-2)Man(a1-3)[Man(a1-6)]Man(b1-4)GlcNAc(b1-4)GlcNAc
# Procedure, shortened: as §1
# [27] = target: Neu5Ac(a2-6)Gal(b1-4)GlcNAc(b1-3)Gal(b1-4)GlcNAc
# Procedure, shortened: as §1
# [28] = target: Neu5Ac(a2-8)Neu5Ac(a2-3)[GalNAc(b1-4)]Gal(b1-4)Glc
# Procedure, shortened: as §1
# Neu5Gc(a2-3)Gal(b1-4)Glc = target: Neu5Gc(a2-3)Gal(b1-4)Glc
# Procedure, shortened: as §1
binder,measurement,setting,value
"GIINTLQKYYCRVRGGRCAVLSCLPKEEQIGKCSTRGRKCCRRKK [Beta-Defensin 3 (Homo sapiens), P81534]",glycan array binding signal (z-score),[1],-0.692
same,glycan array binding signal (z-score),[2],5.67
same,glycan array binding signal (z-score),[3],-0.449
same,glycan array binding signal (z-score),[4],3.57
same,glycan array binding signal (z-score),[5],8.21
same,glycan array binding signal (z-score),[6],-0.467
same,glycan array binding signal (z-score),Fuc(a1-4)GlcNAc,-0.369
same,glycan array binding signal (z-score),[7],-0.233
same,glycan array binding signal (z-score),Gal(b1-3)Gal,0.134
same,glycan array binding signal (z-score),[8],-0.315
same,glycan array binding signal (z-score),[9],-0.62
same,glycan array binding signal (z-score),[10],-0.348
same,glycan array binding signal (z-score),[11],-0.493
same,glycan array binding signal (z-score),[12],-0.395
same,glycan array binding signal (z-score),[13],-0.485
same,glycan array binding signal (z-score),Gal3S(b1-3)GlcNAc,0.98
same,glycan array binding signal (z-score),Gal3S(b1-4)Glc6S,4.37
same,glycan array binding signal (z-score),[14],0.062
same,glycan array binding signal (z-score),Gal3S4S(b1-4)GlcNAc,4.31
same,glycan array binding signal (z-score),Gal3S6S(b1-4)GlcNAc6S,3.11
same,glycan array binding signal (z-score),Glc(a1-4)Glc,0.053
same,glycan array binding signal (z-score),Glc(a1-6)Glc(a1-6)Glc,-0.18
same,glycan array binding signal (z-score),GlcA(b1-3)Gal,1.72
same,glycan array binding signal (z-score),[15],-0.356
same,glycan array binding signal (z-score),GlcNAc(b1-4)GlcNAc,-0.569
same,glycan array binding signal (z-score),[16],-0.463
same,glycan array binding signal (z-score),[17],-0.369
same,glycan array binding signal (z-score),[18],-0.442
same,glycan array binding signal (z-score),[19],-0.221
same,glycan array binding signal (z-score),[20],-0.555
same,glycan array binding signal (z-score),[21],1.18
same,glycan array binding signal (z-score),[22],-0.304
same,glycan array binding signal (z-score),[23],-0.364
same,glycan array binding signal (z-score),[24],-0.484
same,glycan array binding signal (z-score),Neu5Ac(a2-6)Gal(b1-4)Glc,-0.294
same,glycan array binding signal (z-score),[25],-0.583
same,glycan array binding signal (z-score),[26],-0.313
same,glycan array binding signal (z-score),[27],-0.64
same,glycan array binding signal (z-score),[28],-0.591
same,glycan array binding signal (z-score),Neu5Gc(a2-3)Gal(b1-4)Glc,-0.025
